This note sets out measurements from PubChem BioAssay (NCI).

Test systems include SR leukemia; RPMI-8226 leukemia; OVCAR-8 ovarian; OVCAR-5 ovarian; OVCAR-4 ovarian; SK-OV-3 ovarian; IGROV1 ovarian; OVCAR-3 ovarian; HS 578T breast; NCI/ADR-RES ovarian; T-47D breast; BT-549 breast; MDA-MB-435 melanoma; SW-620 colon; MCF7 breast; HCT-116 colon; HCC-2998 colon; KM12 colon.
Test in all cases: NCI-60 one-dose screen, 48 h (100 = growth as untreated, 0 = no growth, -100 = all killed)
Common to all, as to details: 10 µM unless noted

SMILES strings stand for the structures. Compounds without any hit were thinned out: in the full panel of roughly 83,000, 20% have a hit.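 How to read the values: 0–100, growth inhibition (40 = 60% inhibited); 0, no net growth; -100 to 0, cell death (-40 = 40% of starting cells died; -100 = all dead).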 Unmarked numbers belong to inactive results. Active and inactive are the calls of the source. How the source made its calls: active means growth percent below 10; inactive means the rest.

Regarding `O=C(/C=C/c1ccccc1Br)c1cccc(OCCCCOc2cccc(C(=O)/C=C/c3ccccc3Br)c2)c1`, the growth in the test with SR leukemia is 31.8%; in the test with RPMI-8226 leukemia it was -11.7% (active); in the test with OVCAR-8 ovarian, 102%; in the test with OVCAR-5 ovarian, 105%; in the test with OVCAR-4 ovarian, 101%; in the test with SK-OV-3 ovarian, 104%. The growth with IGROV1 ovarian was 92.4%; with OVCAR-3 ovarian, 108%; in the test with HS 578T breast, 102%; with NCI/ADR-RES ovarian, 102%; in the test with T-47D breast, 75.4%; in the test on BT-549 breast, 104%. In addition, the growth in the test with MDA-MB-435 melanoma is 97%; with SW-620 colon it was 99%; in the test on MCF7 breast it was 28.1%; in the test with HCT-116 colon, 16.4%; in the test on HCC-2998 colon, 109%; with KM12 colon, 101%.

As for `Clc1ccc(Cl)c(N=Cc2ccc3c(c2)OCO3)c1`, the growth was 114% in the test on SR leukemia; 99.9% in the test on RPMI-8226 leukemia; 97.8% with OVCAR-8 ovarian; 103% in the test on OVCAR-5 ovarian; 108% in the test on OVCAR-4 ovarian; 105% in the test on SK-OV-3 ovarian. The growth with IGROV1 ovarian is 114%; in the test on OVCAR-3 ovarian it was 115%; in the test with HS 578T breast it was 109%; in the test on NCI/ADR-RES ovarian it was 106%; with T-47D breast it was 101%; in the test with BT-549 breast, 96.2%. Also, the growth was 106% in the test on MDA-MB-435 melanoma; 107% with SW-620 colon; 108% with MCF7 breast; 104% with HCT-116 colon; 98.5% in the test on HCC-2998 colon; 106% in the test on KM12 colon.

For `Oc1ccc(-c2nc3ccccc3s2)cc1CN(Cc1ccccn1)Cc1ccccn1`, the growth in the test on SR leukemia was 7.98% (active); in the test with RPMI-8226 leukemia, 13.2%; with OVCAR-8 ovarian, 9.43% (active); in the test on OVCAR-5 ovarian, 40.9%; with OVCAR-4 ovarian, 18%; in the test on SK-OV-3 ovarian, 7% (active). For the same compound, the growth with IGROV1 ovarian is 15%; in the test with OVCAR-3 ovarian it was 26.2%; with HS 578T breast, 41.6%; in the test with NCI/ADR-RES ovarian, -37.2% (active); with T-47D breast, 12.8%; with BT-549 breast, 18.5%. Also, the growth with MDA-MB-435 melanoma is 26.6%; in the test with SW-620 colon, 20.1%; in the test with MCF7 breast it was 14.8%; in the test on HCT-116 colon, 15.5%; in the test with HCC-2998 colon, 5.52% (active); with KM12 colon it was 24.8%.

Consider `COc1cc2ncnc(Nc3ccc(S(=O)(=O)Nc4nccs4)cc3)c2cc1OCCCN1CCOCC1`, for which the growth with SR leukemia is 108%; in the test on RPMI-8226 leukemia, 106%; in the test with OVCAR-8 ovarian, 103%; in the test with OVCAR-5 ovarian, 106%; in the test on OVCAR-4 ovarian it was 107%; in the test on SK-OV-3 ovarian, 96.2%. Besides, the growth with IGROV1 ovarian is 106%; with OVCAR-3 ovarian it was 101%; in the test with HS 578T breast it was 99.9%; with NCI/ADR-RES ovarian, 102%; in the test with T-47D breast, 106%; in the test with BT-549 breast it was 119%. For the same compound, the growth in the test with MDA-MB-435 melanoma was 101%; in the test on SW-620 colon, 103%; in the test with MCF7 breast, 105%; in the test with HCT-116 colon, 100%; with HCC-2998 colon, 104%; in the test on KM12 colon it was 101%.

Regarding `CCn1c(Cc2ccccc2Nc2c(Cl)cccc2Cl)nnc1SCC(=O)Nc1cccc(OC)c1`, the growth with SR leukemia is 87.1%; in the test with RPMI-8226 leukemia, 63.2%; with OVCAR-8 ovarian, 89.8%; in the test on OVCAR-5 ovarian, 82.9%; in the test on OVCAR-4 ovarian, 78.7%; in the test with SK-OV-3 ovarian, 85.4%. Further, the growth with IGROV1 ovarian was 67%; in the test on OVCAR-3 ovarian it was 96%; in the test with HS 578T breast, 72%; with NCI/ADR-RES ovarian, 86.1%; with T-47D breast, 58.9%; in the test on BT-549 breast, 98.8%. Further, the growth is 93.4% with MDA-MB-435 melanoma; 85.3% in the test on SW-620 colon; 84% with MCF7 breast; 66.5% in the test on HCT-116 colon; 100% in the test with HCC-2998 colon; 88% with KM12 colon.

As to `O=C1/C(=C/c2ccccc2)SC(=Nc2ccccc2)N1Nc1ccccc1`, the growth in the test with SR leukemia is -20.1% (active); in the test with RPMI-8226 leukemia, -37.4% (active); in the test on OVCAR-8 ovarian, 24.5%; in the test on OVCAR-5 ovarian, 22.3%; in the test on OVCAR-4 ovarian, 8.26% (active); in the test on SK-OV-3 ovarian, 10.5%. For the same compound, the growth in the test with IGROV1 ovarian is 22.7%; in the test on OVCAR-3 ovarian, -5.68% (active); in the test on HS 578T breast, 35.1%; in the test with NCI/ADR-RES ovarian, 8.98% (active); in the test on T-47D breast, 5.78% (active); in the test with BT-549 breast it was -19.3% (active). Also, the growth is -25.4% (active) in the test with MDA-MB-435 melanoma; 13.1% in the test with SW-620 colon; 1.62% (active) in the test on MCF7 breast; -23.4% (active) in the test with HCT-116 colon; 20.3% with HCC-2998 colon; 3.45% (active) with KM12 colon.

For the compound `COc1ccc(C(=O)OC2C(OC3C(O)COC(O[C@H]4C[C@H]5[C@@H]6CC=C7C[C@@H](O)CC[C@]7(C)[C@H]6CC[C@]5(C)[C@H]4[C@H](C)C(=O)CCC(C)C)C3OC(=O)C(C)C)OCC(O)C2O)cc1` (some centres not stated), the growth is 5.59% (active) in the test with SR leukemia; -27.4% (active) in the test with RPMI-8226 leukemia; 36.3% in the test with OVCAR-8 ovarian; 42% in the test with OVCAR-5 ovarian; 60.9% in the test with OVCAR-4 ovarian; -21.1% (active) in the test with SK-OV-3 ovarian. Besides, the growth with IGROV1 ovarian was 37.2%; with OVCAR-3 ovarian, 60.5%; in the test on HS 578T breast, -2.09% (active); in the test on NCI/ADR-RES ovarian it was 75%; in the test on T-47D breast, -1.53% (active); in the test on BT-549 breast, 14.6%. The growth was -1.62% (active) in the test with MDA-MB-435 melanoma; -19.5% (active) in the test on SW-620 colon; 3.21% (active) in the test with MCF7 breast; 10.3% with HCT-116 colon; 59% in the test on HCC-2998 colon; 36.3% in the test on KM12 colon.

`CNC(=O)c1c(NC(=O)c2cccc(C(F)(F)F)c2)sc2c1CCC(=O)C2`: the growth in the test with SR leukemia was 1.53% (active); in the test with RPMI-8226 leukemia, -33% (active); with OVCAR-8 ovarian, 8.86% (active); with OVCAR-5 ovarian, -22.2% (active); in the test with OVCAR-4 ovarian, -81.5% (active); with SK-OV-3 ovarian, -5.12% (active). Also, the growth in the test with IGROV1 ovarian is -24.8% (active); in the test with OVCAR-3 ovarian it was 3.37% (active); with HS 578T breast, 17.7%; with NCI/ADR-RES ovarian, -7.1% (active); with T-47D breast, -32.8% (active); with BT-549 breast, -14.8% (active). Further, the growth is 4.37% (active) with MDA-MB-435 melanoma; -17.8% (active) in the test with SW-620 colon; 0.296% (active) with MCF7 breast; 0.607% (active) in the test on HCT-116 colon; -33.3% (active) with HCC-2998 colon; -12.9% (active) with KM12 colon.

Regarding `CC(=O)CC(c1ccc([N+](=O)[O-])cc1)c1c(O)c2ccccc2oc1=O` (configuration not stated), the growth in the test with SR leukemia is 92.9%; in the test on RPMI-8226 leukemia it was 108%; in the test with OVCAR-8 ovarian, 105%; in the test on OVCAR-5 ovarian, 100%; with OVCAR-4 ovarian it was 110%; in the test with SK-OV-3 ovarian, 108%. The growth with IGROV1 ovarian is 107%; in the test with OVCAR-3 ovarian, 109%; in the test with HS 578T breast it was 97.9%; in the test with NCI/ADR-RES ovarian, 105%; in the test with T-47D breast it was 95.7%; with BT-549 breast, 88.5%. Also, the growth was 103% with MDA-MB-435 melanoma; 101% in the test on SW-620 colon; 102% in the test with MCF7 breast; 101% in the test with HCT-116 colon; 105% with HCC-2998 colon; 98.5% in the test on KM12 colon.
